The full data set covers some 8,800 targets. This sample favours those with a hit. About 0.5% of all pairs of compound and target were hits. Values without a mark were called inactive.
Tests used:
Experiment in all cases: log2 fold change, soluble protein after heating vs DMSO (PISA); higher = thermal stabilisation; K562 lysate, 10 uM; active = over 0.2 and 3.5 SD of the protein, either way, in both replicates (recomputed)
ibrutinib = compound: C=CC(=O)N1CCC[C@@H](n2nc(-c3ccc(Oc4ccccc4)cc3)c3c(N)ncnc32)C1 [ibrutinib]
Procedure, shortened: (§1)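 To prepare the extract, K562 pellets were dounce-homogenised in PBS pH 7.4 with 1 mM MgCl2, giving crude material at 1 mg/mL protein. This was treated with 10 μM compound for 30 min, then heated in aliquots for 3 min over 48°C-58°C before pooling and addition of NP-40 to 0.5% at 4°C. Centrifugation at 21,000xg for 90 min left soluble protein in the supernatant, which TMTpro 16plex LC-MS/MS quantified with equalised channel sums. Results are log-two fold changes in thermal stability compared with solvent controls, from duplicates.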

[1] = compound: CC(=O)c1cnc2ccc(-c3cc(Cl)c(O)c(Cl)c3)nc2c1N[C@H]1CC[C@H](CN(C)C)CC1
Procedure, shortened: as §1

ralimetinib = compound: CC(C)(C)Cn1c(N)nc2ccc(-c3[nH]c(C(C)(C)C)nc3-c3ccc(F)cc3)nc21 [ralimetinib]
Procedure, shortened: as §1

[2] = compound: CC(C)(O)CC(=O)NCCn1ccc2ncnc(Nc3ccc(Oc4cccc(C(F)(F)F)c4)c(Cl)c3)c21
Procedure, shortened: as §1

[3] = compound: CC(C)C1=C2N=C(C=C(N2N=C1)NCC3=CC=CC=C3)NCCCCCCN
Procedure, shortened: as §1

[4] = compound: CC1=C(C(CC(=O)N1)C2=CC=C(C=C2)C(F)(F)F)C(=O)NC3=C(C=C4C(=C3)C=NN4)F
Procedure, shortened: as §1

[5] = compound: CC1=C(C2=C(C=C1)C(=O)C3=CC=CC=C3N2CCCN)C
Procedure, shortened: as §1

[6] = compound: CC1=C(C=C(C=C1)NC(=O)C2=CC(=CC=C2)C(C)(C)C#N)NC3=CC4=C(C=C3)N=CN(C4=O)C
Procedure, shortened: as §1

[7] = compound: CC1=C(C=C(C=C1)NC(=O)C2=CC(=CC=C2)N(C)C)NC(=O)C3=CC=C(C=C3)O
Procedure, shortened: as §1

[8] = compound: CC1=CC=C(C=C1)SC2=C3C=C(SC3=CN=C2)C(=O)N
Procedure, shortened: as §1

vemurafenib = compound: CCCS(=O)(=O)Nc1ccc(F)c(C(=O)c2c[nH]c3ncc(-c4ccc(Cl)cc4)cc23)c1F [vemurafenib]
Procedure, shortened: as §1

[9] = compound: CCCS(=O)(=O)Nc1ccc(F)c(C(=O)c2c[nH]c3ncc(Cl)cc23)c1F
Procedure, shortened: as §1

barasertib = compound: CCN(CCCOc1ccc2c(Nc3cc(CC(=O)Nc4cccc(F)c4)[nH]n3)ncnc2c1)CCOP(=O)(O)O [barasertib]
Procedure, shortened: as §1

[10] = compound: CC[C@@H]1C(=O)N(C)c2cnc(Nc3ccc(C(=O)NC4CCN(C)CC4)cc3OC)nc2N1C1CCCC1
Procedure, shortened: as §1

volasertib = compound: CC[C@@H]1C(=O)N(C)c2cnc(Nc3ccc(C(=O)N[C@H]4CC[C@H](N5CCN(CC6CC6)CC5)CC4)cc3OC)nc2N1C(C)C [volasertib]
Procedure, shortened: as §1

[11] = compound: CCn1c(C(=O)N(C2CC2)C2CC2)cc2c3c(ncn3C)c(Nc3cc(C)n(C)n3)nc21
Procedure, shortened: as §1

[12] = compound: CCn1cc(-c2ccnc3[nH]c(-c4cccc(CN(C)C)c4)cc23)c(-c2ccc(NC(=O)N(C)C)cc2)n1
Procedure, shortened: as §1

[13] = compound: CN1CCC(CNc2ccc3ncc(-c4cccc(OC(F)(F)F)c4)n3n2)CC1
Procedure, shortened: as §1

saracatinib = compound: CN1CCN(CCOc2cc(OC3CCOCC3)c3c(Nc4c(Cl)ccc5c4OCO5)ncnc3c2)CC1 [saracatinib]
Procedure, shortened: as §1

sotrastaurin = compound: CN1CCN(c2nc(C3=C(c4c[nH]c5ccccc45)C(=O)NC3=O)c3ccccc3n2)CC1 [sotrastaurin]
Procedure, shortened: as §1

UniProt Q5BJF2, sequence (Q5BJF2 whole entry, looked up): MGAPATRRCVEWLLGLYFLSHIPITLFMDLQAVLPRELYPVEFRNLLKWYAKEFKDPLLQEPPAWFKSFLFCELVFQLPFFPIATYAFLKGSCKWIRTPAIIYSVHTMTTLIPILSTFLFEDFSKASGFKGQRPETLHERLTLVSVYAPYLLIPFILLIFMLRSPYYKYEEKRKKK
UniProt Q8NBN3, sequence (Q8NBN3 whole entry, looked up): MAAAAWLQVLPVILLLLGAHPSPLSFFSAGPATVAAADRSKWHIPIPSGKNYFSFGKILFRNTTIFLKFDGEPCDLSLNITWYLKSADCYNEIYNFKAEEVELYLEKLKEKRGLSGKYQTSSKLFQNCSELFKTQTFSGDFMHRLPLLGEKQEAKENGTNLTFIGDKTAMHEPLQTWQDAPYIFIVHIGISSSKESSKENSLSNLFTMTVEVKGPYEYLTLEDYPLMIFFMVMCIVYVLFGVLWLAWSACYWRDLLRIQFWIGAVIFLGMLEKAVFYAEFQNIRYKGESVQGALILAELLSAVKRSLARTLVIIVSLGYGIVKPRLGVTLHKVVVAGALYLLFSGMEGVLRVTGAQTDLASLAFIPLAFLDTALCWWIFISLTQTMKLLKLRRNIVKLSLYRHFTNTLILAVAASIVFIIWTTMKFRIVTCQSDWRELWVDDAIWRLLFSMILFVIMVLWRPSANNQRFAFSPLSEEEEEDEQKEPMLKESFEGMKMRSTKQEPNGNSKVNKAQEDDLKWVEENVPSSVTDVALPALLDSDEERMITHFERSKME
UniProt P29144, sequence (P29144 whole entry, looked up): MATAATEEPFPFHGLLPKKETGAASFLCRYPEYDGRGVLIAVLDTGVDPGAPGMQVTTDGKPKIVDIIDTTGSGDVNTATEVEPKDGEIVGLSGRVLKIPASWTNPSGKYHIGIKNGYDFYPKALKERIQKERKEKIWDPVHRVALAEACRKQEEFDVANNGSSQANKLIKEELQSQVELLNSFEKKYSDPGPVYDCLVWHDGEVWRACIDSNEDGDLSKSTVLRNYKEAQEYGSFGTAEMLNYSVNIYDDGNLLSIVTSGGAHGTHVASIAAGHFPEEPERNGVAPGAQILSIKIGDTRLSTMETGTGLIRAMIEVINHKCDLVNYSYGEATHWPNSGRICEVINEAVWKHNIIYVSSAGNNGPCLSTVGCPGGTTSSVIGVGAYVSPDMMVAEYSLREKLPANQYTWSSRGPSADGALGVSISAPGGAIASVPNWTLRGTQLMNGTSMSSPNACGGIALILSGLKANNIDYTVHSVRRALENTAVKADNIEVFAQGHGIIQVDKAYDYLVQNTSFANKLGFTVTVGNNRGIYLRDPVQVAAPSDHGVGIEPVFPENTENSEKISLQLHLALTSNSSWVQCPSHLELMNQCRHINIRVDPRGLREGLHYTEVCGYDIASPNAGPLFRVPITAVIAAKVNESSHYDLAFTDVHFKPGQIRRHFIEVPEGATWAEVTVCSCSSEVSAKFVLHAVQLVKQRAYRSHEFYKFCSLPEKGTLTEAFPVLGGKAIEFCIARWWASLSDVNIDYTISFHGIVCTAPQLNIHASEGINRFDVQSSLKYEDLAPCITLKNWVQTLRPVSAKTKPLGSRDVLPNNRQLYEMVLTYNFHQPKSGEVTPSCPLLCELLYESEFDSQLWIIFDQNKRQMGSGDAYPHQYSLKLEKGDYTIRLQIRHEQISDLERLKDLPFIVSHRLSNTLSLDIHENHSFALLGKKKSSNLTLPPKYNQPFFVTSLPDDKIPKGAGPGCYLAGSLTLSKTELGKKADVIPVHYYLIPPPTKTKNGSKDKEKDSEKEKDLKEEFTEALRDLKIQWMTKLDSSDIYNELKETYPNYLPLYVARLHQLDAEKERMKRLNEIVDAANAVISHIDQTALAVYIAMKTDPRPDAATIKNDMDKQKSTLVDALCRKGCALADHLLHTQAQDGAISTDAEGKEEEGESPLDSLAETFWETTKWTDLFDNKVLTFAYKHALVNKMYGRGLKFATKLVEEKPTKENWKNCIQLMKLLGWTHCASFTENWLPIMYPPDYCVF
UniProt Q9BSJ2, sequence (Q9BSJ2 whole entry, looked up): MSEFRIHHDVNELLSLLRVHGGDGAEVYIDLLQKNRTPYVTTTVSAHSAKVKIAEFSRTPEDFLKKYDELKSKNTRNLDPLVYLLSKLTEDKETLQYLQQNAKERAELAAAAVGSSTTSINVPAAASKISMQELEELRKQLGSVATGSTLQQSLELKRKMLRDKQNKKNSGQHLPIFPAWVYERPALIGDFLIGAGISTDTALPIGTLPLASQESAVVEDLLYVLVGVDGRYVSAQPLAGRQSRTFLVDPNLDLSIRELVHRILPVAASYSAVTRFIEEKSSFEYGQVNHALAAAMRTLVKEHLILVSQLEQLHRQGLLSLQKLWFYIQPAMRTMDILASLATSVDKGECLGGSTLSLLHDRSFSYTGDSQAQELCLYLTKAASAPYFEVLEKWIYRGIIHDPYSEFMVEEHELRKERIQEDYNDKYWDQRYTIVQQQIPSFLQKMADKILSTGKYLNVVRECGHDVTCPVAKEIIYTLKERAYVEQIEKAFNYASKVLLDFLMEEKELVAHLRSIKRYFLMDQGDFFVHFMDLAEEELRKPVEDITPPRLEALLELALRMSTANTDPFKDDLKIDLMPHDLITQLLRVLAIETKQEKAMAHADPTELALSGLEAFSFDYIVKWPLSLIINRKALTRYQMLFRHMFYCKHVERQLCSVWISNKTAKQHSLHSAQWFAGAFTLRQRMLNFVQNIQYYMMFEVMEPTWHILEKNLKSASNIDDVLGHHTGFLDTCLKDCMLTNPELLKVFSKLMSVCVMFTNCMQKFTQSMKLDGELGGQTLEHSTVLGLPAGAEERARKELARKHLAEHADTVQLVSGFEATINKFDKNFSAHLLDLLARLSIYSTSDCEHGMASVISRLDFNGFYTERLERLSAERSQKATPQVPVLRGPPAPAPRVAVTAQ
UniProt Q96DX7, sequence (Q96DX7 whole entry, looked up): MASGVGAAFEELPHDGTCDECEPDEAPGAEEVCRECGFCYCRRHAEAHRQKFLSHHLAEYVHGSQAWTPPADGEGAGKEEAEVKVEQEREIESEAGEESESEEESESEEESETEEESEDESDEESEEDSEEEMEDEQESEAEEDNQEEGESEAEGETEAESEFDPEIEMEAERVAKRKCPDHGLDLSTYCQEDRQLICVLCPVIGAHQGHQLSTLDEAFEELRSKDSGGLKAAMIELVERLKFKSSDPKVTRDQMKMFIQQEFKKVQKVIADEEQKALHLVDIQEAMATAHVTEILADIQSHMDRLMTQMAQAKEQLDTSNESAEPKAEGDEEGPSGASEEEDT
UniProt P17480, sequence (P17480 whole entry, looked up): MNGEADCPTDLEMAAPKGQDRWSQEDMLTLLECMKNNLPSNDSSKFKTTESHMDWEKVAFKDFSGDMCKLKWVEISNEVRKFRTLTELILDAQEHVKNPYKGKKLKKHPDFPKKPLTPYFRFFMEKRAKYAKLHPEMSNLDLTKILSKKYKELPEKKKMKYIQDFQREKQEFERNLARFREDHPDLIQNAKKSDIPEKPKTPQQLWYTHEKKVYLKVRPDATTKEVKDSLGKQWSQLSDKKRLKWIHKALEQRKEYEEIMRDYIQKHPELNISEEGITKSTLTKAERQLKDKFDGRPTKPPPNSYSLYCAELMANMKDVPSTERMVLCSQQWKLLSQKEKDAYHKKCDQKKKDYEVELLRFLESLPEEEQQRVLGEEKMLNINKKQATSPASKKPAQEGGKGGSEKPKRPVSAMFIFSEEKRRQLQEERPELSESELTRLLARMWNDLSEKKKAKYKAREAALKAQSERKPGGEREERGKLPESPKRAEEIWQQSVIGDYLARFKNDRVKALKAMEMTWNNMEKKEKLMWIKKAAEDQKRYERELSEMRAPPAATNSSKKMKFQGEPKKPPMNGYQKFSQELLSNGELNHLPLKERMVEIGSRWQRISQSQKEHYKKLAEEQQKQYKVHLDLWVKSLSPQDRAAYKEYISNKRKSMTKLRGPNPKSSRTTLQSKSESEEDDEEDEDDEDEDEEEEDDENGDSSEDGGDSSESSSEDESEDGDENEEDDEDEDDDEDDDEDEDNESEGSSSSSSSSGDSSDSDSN
UniProt P11441, sequence (P11441 whole entry, looked up): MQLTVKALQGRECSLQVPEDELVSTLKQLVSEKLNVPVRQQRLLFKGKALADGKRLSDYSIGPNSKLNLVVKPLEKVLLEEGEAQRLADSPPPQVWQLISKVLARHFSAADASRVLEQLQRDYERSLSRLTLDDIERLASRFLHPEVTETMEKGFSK
UniProt P51668, sequence (P51668 whole entry, looked up): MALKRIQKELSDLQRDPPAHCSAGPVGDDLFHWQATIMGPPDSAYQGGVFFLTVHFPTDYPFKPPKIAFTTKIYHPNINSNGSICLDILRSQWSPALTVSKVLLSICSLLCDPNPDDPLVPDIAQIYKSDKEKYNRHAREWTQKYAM

Row | Target | log2 fold change (ibrutinib) | log2 fold change [1] | log2 fold change (ralimetinib) | log2 fold change [2] | log2 fold change [3] | log2 fold change [4] | log2 fold change [5] | log2 fold change [6] | log2 fold change [7] | log2 fold change [8] | log2 fold change (vemurafenib) | log2 fold change [9] | log2 fold change (barasertib) | log2 fold change [10] | log2 fold change (volasertib) | log2 fold change [11] | log2 fold change [12] | log2 fold change [13] | log2 fold change (saracatinib) | log2 fold change (sotrastaurin)
1 | UBE2D1 (UniProt P51668) | -0.033 | 0.017 | -0.009 | 0.073 | 0.01 | -0.03 | -0.007 | -0.002 | 0.043 | -0.007 | -0.013 | 0.022 | 0.014 | 0.012 | -0.046 | 0.089 | 0.007 | -0.025 | 0.043 | -0.021
2 | UBTF (UniProt P17480) | 0.026 | 0.025 | 0.017 | -0.002 | 0.016 | 0.046 | -0.075 | -0.022 | 0.044 | -0.002 | -0.024 | 0.002 | 0.011 | -0.291 (active) | -0.011 | 0.002 | 0.038 | -0.067 | 0.042 | 0.023
3 | UBL4A (UniProt P11441) | 0.056 | 0.055 | 0 | 0.049 | 0.009 | -0.023 | -0.02 | -0.044 | -0.002 | 0.025 | -0.032 | -0.001 | 0.089 | -0.081 | -0.02 | 0.121 | 0.33 (active) | -0.094 | 0.028 | 0
4 | TMEM87A (UniProt Q8NBN3) | -0.002 | 0.019 | -0.031 | -0.035 | -0.075 | -0.017 | -0.02 | 0.016 | 0.004 | -0.02 | 0.032 | -0.007 | -0.025 | 0.008 | -0.006 | -0.026 | -0.114 | 0.332 (active) | -0.001 | 0.017
5 | TMEM97 (UniProt Q5BJF2) | 0.01 | 0.012 | 0.004 | -0.056 | -0.034 | -0.025 | -0.032 | 0.003 | 0.042 | -0.017 | 0.076 | -0.027 | 0.037 | 0.028 | 0.099 | -0.048 | -0.327 (active) | 0.173 | 0.002 | -0.08
6 | TUBGCP2 isoform 4 (UniProt Q9BSJ2) | -0.001 | 0.042 | -0.007 | -0.016 | -0.006 | 0.011 | -0.023 | 0.035 | 0.048 | -0.017 | 0.02 | 0.01 | 0.027 | 0.001 | -0.049 | 0.021 | 0.078 | -0.064 | -0.035 | 0
7 | TRIM44 (UniProt Q96DX7) | 0.031 | 0.124 | 0.032 | -0.013 | -0.037 | -0.021 | -0.004 | -0.044 | 0.022 | 0.086 | -0.085 | 0.095 | 0.066 | -0.075 | -0.014 | 0.003 | 0.146 | -0.031 | 0.023 | 0.044
8 | TPP2 (UniProt P29144) | -0.018 | -0.016 | -0.002 | 0.014 | -0.012 | -0.013 | 0.003 | 0.008 | 0.012 | 0.002 | -0.015 | 0.01 | -0.024 | -0.016 | -0.023 | 0.009 | 0.025 | -0.012 | -0.016 | -0.009

— the supplement of paper PMC10849652
